Data on two sequences can be found in publication PMC7862700, “An all-to-all approach to the identification of sequence-specific readers for epigenetic DNA modifications on cytosine”.

Assay in all cases: DAPPL (digital affinity profiling via proximity ligation, sequencing); 10 mM Tris-HCl pH 7.5, 50 mM NaCl, 1 mM DTT, 4% glycerol, room temperature, 30 min; GST-TFs on glutathione beads, 16-mer random dsDNA library, 0.1% formaldehyde crosslink after washing; high values mean tight binding
Common to all, as to conditions: protein: recombinant; tags: N-terminal GST; dsDNA, one strand shown

One assay addresses T1, ELK1 (Homo sapiens, UniProt P19419 1-428).
T1 sequence: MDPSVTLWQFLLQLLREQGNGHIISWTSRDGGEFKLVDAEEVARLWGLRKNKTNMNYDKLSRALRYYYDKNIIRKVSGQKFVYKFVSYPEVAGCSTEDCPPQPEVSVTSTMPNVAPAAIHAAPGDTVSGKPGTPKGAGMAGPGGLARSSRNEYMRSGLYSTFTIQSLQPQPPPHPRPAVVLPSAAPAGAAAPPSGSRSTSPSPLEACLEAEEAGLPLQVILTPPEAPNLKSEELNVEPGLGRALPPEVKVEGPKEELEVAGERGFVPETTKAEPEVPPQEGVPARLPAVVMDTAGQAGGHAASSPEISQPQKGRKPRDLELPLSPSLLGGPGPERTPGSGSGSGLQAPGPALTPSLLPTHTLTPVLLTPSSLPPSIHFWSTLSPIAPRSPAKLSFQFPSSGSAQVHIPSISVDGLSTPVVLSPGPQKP
The method, boiled down: (§1)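 Each value of binding signal is a hexamer's read frequency for a factor divided by the same hexamer's frequency in the tag-only sample. Barcoded, bead-captured GST fusions of human transcription factors made in yeast were pooled with that sample and incubated with 200 nmole of a random double-stranded 16-mer DNA library in Tris/NaCl/DTT/glycerol buffer at room temperature for 30 min. Washing, 0.1% formaldehyde crosslinking, proximity ligation, PCR and Illumina NextSeq500 sequencing followed.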

The target of another assay is T2, GABPA (Homo sapiens, UniProt Q06546 1-454).
T2 sequence: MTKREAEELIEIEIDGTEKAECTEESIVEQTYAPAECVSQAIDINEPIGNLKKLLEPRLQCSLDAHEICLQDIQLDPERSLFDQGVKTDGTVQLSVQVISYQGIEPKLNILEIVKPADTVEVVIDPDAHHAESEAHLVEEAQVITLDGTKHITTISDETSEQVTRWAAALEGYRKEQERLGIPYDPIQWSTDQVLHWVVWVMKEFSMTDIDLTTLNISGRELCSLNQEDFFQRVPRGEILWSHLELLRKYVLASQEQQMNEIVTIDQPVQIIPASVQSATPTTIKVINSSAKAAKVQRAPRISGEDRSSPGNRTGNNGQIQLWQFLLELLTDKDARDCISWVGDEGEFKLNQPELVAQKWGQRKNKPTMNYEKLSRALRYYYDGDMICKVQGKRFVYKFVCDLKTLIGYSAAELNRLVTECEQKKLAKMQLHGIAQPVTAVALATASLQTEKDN
The method, boiled down: as §1

The target in the next assay is ELF1 (Homo sapiens, UniProt P32519 1-619). The method in brief: as §1
The next assay addresses T3, EHF (Homo sapiens, UniProt Q9NZC4 1-300).
T3 sequence: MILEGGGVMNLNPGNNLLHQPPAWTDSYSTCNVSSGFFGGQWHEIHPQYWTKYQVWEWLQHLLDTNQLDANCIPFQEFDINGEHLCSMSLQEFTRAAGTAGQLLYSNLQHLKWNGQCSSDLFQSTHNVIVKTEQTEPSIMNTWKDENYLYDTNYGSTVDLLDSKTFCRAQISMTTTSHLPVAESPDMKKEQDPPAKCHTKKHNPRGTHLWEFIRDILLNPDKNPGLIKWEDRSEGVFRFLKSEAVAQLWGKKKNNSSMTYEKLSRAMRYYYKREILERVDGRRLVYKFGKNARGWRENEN
The method in brief: as §1

The next assay concerns the target SPIB (Homo sapiens, UniProt Q01892 1-262). The method in brief:
as §1

The next assay deals with ETV5 (Homo sapiens, UniProt P41161 1-510). The method in brief:
as §1

The target in another assay is ELF4 (Homo sapiens, UniProt Q99607 1-663). The method, boiled down: as §1
The target in another assay is T4, ELK4 (Homo sapiens, UniProt P28324-2 1-405).
T4 sequence: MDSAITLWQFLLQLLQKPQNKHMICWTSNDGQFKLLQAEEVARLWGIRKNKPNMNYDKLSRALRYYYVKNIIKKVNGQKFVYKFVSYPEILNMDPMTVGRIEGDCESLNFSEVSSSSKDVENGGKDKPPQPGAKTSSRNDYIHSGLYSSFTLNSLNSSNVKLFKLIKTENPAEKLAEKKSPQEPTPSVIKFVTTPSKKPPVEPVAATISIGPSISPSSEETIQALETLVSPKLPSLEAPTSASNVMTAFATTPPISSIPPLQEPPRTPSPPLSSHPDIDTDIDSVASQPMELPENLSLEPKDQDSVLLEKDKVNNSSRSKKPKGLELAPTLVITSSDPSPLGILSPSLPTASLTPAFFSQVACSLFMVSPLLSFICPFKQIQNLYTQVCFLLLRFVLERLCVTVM
The method, boiled down: as §1

A further assay concerns the target T5, ELF3 (Homo sapiens, UniProt P78545 1-371).
T5 sequence: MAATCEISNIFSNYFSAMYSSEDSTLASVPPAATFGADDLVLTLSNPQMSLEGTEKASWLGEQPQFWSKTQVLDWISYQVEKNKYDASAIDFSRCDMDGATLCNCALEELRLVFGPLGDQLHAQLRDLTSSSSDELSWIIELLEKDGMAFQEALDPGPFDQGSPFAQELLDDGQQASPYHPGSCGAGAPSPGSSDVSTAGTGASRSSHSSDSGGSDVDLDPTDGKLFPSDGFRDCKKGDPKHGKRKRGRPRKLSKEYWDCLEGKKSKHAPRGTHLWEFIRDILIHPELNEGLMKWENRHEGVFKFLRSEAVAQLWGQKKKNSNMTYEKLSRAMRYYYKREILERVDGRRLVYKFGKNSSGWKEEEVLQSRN
The method in brief: as §1

Another assay concerns the target T6, ERF (Homo sapiens, UniProt P50548 1-548).
T6 sequence: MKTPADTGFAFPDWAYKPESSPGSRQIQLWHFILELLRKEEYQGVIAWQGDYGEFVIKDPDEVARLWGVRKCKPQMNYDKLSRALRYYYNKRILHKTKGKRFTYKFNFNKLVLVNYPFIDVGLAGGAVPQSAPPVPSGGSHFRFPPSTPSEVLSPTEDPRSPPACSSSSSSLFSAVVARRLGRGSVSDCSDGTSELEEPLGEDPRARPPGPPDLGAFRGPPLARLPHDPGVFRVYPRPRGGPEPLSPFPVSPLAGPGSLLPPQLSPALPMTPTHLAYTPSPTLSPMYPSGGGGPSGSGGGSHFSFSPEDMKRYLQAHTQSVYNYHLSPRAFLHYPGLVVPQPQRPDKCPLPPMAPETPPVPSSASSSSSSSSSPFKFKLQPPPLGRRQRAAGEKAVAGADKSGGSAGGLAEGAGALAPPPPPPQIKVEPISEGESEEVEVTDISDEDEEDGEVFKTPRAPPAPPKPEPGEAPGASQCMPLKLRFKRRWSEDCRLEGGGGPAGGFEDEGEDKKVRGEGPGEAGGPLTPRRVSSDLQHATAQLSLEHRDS
The method in brief: as §1

The target in the next assay is T7, ETV3L (Homo sapiens, UniProt Q6ZN32 1-361).
T7 sequence: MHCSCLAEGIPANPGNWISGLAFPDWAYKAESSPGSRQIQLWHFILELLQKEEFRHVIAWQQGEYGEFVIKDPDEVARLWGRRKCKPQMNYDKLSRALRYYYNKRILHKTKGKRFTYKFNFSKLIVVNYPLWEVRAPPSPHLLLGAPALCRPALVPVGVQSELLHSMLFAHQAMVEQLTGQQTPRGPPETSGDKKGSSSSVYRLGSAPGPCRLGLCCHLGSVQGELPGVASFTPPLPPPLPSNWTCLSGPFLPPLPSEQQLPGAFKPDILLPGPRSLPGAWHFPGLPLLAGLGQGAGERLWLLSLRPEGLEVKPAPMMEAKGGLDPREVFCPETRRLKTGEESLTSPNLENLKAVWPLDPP
The method, boiled down: as §1

The target of another assay is T8, ETS2 (Homo sapiens, UniProt P15036 1-469).
T8 sequence: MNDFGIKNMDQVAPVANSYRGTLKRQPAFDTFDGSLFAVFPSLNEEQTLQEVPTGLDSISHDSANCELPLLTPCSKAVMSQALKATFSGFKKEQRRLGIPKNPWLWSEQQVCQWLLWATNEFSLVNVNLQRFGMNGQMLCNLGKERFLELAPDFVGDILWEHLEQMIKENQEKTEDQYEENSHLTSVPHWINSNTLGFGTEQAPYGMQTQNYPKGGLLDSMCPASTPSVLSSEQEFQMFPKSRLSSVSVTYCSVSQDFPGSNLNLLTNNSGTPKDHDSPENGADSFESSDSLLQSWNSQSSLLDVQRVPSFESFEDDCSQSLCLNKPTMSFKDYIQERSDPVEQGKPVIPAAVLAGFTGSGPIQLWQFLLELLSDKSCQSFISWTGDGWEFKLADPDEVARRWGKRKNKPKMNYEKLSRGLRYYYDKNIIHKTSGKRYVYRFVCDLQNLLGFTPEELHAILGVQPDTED
The method in brief:
as §1

In a further assay the target is T9, ETV7 (Homo sapiens, UniProt Q9Y603 1-341).
T9 sequence: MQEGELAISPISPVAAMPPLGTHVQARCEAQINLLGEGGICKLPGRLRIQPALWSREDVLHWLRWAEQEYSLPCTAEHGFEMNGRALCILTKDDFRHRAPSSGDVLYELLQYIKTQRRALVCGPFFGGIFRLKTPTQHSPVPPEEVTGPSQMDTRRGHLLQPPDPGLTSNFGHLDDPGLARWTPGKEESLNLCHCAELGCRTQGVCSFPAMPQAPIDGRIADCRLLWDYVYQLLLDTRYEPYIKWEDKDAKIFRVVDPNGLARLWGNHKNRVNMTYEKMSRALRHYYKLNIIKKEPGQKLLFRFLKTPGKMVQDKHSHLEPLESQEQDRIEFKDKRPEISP
The method in brief:
as §1

A further assay has as its target ETV6 (Homo sapiens, UniProt P41212 1-452). The method, boiled down: as §1
A further assay deals with T10, ERG (Homo sapiens, UniProt P11308 1-479).
T10 sequence: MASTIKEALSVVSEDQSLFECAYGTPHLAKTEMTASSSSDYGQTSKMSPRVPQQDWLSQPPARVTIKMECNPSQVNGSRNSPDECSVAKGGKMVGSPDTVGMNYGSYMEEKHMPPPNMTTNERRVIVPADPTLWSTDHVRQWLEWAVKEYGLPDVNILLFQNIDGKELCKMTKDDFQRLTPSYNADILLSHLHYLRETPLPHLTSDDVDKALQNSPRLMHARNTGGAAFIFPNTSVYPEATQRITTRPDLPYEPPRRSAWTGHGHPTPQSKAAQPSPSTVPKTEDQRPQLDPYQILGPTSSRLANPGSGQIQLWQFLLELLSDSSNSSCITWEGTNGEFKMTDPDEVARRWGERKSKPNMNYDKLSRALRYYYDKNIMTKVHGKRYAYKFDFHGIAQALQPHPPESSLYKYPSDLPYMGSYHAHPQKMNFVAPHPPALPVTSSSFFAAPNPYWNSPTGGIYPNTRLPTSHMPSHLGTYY
The method in brief:
as §1

A further assay has as its target SPI1 (Homo sapiens, UniProt P17947 1-270). The method, boiled down:
as §1

A further assay concerns the target T11, SPIC (Homo sapiens, UniProt Q8N5J4 1-248).
T11 sequence: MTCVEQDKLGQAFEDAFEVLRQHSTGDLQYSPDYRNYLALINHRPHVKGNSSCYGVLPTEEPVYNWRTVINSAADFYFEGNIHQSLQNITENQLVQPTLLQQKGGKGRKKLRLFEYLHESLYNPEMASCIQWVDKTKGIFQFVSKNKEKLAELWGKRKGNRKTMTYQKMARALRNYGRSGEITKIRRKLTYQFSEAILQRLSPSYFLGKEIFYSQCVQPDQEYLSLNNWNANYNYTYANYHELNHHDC
The method in brief: as §1

The target in another assay is T12, ETV3 (Homo sapiens, UniProt P41162-2 1-143).
T12 sequence: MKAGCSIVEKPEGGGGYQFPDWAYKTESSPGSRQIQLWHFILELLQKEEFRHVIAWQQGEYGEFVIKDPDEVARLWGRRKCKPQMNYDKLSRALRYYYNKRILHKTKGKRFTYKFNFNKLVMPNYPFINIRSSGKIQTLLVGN
The method in brief:
as §1

SPIB, sequence (Q01892 whole entry): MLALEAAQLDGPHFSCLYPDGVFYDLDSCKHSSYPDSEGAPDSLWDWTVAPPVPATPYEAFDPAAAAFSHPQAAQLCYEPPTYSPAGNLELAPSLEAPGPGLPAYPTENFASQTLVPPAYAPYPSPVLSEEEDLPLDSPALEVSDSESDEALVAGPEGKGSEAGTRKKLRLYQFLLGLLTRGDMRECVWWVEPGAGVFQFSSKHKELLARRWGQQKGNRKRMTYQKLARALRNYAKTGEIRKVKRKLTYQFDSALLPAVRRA
ELF4, sequence (Q99607 whole entry): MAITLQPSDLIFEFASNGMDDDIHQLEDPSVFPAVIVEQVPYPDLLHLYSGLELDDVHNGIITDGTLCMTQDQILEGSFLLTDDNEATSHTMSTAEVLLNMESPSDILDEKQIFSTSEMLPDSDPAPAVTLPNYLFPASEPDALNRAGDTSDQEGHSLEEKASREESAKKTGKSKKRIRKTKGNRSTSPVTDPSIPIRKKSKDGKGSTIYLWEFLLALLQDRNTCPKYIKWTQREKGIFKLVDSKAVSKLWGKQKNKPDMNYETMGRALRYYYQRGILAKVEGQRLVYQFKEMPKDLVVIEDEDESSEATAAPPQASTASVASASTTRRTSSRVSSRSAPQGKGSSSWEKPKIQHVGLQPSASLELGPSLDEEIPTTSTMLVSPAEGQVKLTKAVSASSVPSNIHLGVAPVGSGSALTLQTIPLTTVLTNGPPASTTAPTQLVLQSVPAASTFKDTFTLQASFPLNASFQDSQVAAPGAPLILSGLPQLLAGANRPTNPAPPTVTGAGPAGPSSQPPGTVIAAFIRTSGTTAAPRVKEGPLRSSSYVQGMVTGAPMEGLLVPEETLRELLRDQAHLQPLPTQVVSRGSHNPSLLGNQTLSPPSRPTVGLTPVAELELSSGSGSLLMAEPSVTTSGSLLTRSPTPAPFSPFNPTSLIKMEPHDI
ETV6, sequence (P41212 whole entry): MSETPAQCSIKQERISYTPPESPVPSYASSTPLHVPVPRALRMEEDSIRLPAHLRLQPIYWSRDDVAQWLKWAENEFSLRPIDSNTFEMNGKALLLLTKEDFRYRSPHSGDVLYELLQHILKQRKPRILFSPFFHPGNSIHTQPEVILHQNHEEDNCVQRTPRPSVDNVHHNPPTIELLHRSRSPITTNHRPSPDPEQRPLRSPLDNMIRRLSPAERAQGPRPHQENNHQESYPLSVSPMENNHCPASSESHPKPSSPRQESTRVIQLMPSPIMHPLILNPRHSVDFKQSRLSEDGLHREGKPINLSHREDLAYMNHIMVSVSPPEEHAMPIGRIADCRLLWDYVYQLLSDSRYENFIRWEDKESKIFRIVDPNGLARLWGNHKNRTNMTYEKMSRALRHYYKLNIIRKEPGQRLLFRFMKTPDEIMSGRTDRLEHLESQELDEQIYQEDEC
ETV5, sequence (P41161 whole entry): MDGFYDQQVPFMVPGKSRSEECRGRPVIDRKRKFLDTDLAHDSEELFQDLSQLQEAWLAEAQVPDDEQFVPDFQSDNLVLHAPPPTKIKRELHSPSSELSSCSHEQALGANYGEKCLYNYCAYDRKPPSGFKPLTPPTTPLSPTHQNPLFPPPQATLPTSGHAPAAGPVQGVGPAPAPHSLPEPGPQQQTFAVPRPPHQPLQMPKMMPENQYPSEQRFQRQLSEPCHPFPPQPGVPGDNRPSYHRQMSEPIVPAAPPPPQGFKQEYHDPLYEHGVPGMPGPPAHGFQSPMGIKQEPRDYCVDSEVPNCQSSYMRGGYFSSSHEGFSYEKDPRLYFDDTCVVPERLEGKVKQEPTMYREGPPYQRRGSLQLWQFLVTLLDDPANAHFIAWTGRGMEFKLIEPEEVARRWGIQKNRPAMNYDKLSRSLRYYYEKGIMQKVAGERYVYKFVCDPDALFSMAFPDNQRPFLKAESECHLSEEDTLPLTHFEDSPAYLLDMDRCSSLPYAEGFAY
ELF1, sequence (P32519 whole entry): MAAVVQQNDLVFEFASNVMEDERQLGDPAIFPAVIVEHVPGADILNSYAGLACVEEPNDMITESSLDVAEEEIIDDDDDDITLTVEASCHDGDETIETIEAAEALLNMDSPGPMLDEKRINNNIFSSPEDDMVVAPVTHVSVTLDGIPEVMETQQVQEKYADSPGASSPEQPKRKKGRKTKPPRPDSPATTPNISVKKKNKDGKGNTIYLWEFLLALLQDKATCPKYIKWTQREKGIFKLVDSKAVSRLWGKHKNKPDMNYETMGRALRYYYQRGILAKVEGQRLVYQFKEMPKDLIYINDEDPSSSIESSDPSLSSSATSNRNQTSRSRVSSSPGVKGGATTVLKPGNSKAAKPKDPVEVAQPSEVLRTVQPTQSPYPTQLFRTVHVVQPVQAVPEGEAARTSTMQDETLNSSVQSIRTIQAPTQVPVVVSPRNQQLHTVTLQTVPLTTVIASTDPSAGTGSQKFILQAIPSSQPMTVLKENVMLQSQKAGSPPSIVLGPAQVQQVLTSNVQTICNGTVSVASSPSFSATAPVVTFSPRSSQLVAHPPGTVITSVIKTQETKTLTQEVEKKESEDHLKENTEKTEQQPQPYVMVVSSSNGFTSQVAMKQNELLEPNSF

Turning to TCGAAC, the binding signal with ELK1 was 1.01 fold enrichment (6-mer frequency, TF over GST control); with GABPA, 1.02 fold enrichment (6-mer frequency, TF over GST control); with ELF1, 1.09 fold enrichment (6-mer frequency, TF over GST control); in the assay with EHF, 1.07 fold enrichment (6-mer frequency, TF over GST control); with SPIB it was 1.03 fold enrichment (6-mer frequency, TF over GST control); in the assay with ETV5, 1.01 fold enrichment (6-mer frequency, TF over GST control). Also, the binding signal is 1.01 fold enrichment (6-mer frequency, TF over GST control) in the assay with ELF4; 1.05 fold enrichment (6-mer frequency, TF over GST control) with ELK4; 1.05 fold enrichment (6-mer frequency, TF over GST control) with ELF3; 1.07 fold enrichment (6-mer frequency, TF over GST control) with ERF; 1.07 fold enrichment (6-mer frequency, TF over GST control) with ETV3L; 1.03 fold enrichment (6-mer frequency, TF over GST control) with ETS2. Also, the binding signal with ETV7 was 1.04 fold enrichment (6-mer frequency, TF over GST control); in the assay with ETV6, 1 fold enrichment (6-mer frequency, TF over GST control).
As to ACTGGT, the binding signal in the assay with ELK1 was 1.06 fold enrichment (6-mer frequency, TF over GST control); with GABPA it was 1.08 fold enrichment (6-mer frequency, TF over GST control); with ERG, 1.07 fold enrichment (6-mer frequency, TF over GST control); with ELF1, 1.13 fold enrichment (6-mer frequency, TF over GST control); in the assay with SPI1 it was 1.1 fold enrichment (6-mer frequency, TF over GST control); with SPIB, 1.08 fold enrichment (6-mer frequency, TF over GST control). Also, the binding signal is 1.02 fold enrichment (6-mer frequency, TF over GST control) in the assay with ETV5; 1.07 fold enrichment (6-mer frequency, TF over GST control) in the assay with SPIC; 1.07 fold enrichment (6-mer frequency, TF over GST control) with ELF4; 1.06 fold enrichment (6-mer frequency, TF over GST control) with ELK4; 1.06 fold enrichment (6-mer frequency, TF over GST control) with ELF3; 1.03 fold enrichment (6-mer frequency, TF over GST control) with ERF. Also, the binding signal with ETV3L was 1.07 fold enrichment (6-mer frequency, TF over GST control); with ETS2 it was 1.03 fold enrichment (6-mer frequency, TF over GST control); in the assay with ETV7, 1.05 fold enrichment (6-mer frequency, TF over GST control); with ETV3, 1.06 fold enrichment (6-mer frequency, TF over GST control); in the assay with ETV6, 1.08 fold enrichment (6-mer frequency, TF over GST control).
